Out of some 310,000 compounds screened, about 14,000 (4.5%) showed an effect of 50% or more. The effect is printed as a negative number. For the sample, strong results were picked, then their nearest neighbours and some compounds at random.
target: human ether-à-go-go-related gene (hERG) potassium channel (human, UniProt Q12809); test: primary screen, population patch clamp on CHO cells stably expressing hERG; higher = less effect of the substance
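Further: peak tail current of the secondary pulse compared with the same well before compound.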

Chain of human ether-à-go-go-related gene (hERG) potassium channel (Q12809 whole entry, looked up): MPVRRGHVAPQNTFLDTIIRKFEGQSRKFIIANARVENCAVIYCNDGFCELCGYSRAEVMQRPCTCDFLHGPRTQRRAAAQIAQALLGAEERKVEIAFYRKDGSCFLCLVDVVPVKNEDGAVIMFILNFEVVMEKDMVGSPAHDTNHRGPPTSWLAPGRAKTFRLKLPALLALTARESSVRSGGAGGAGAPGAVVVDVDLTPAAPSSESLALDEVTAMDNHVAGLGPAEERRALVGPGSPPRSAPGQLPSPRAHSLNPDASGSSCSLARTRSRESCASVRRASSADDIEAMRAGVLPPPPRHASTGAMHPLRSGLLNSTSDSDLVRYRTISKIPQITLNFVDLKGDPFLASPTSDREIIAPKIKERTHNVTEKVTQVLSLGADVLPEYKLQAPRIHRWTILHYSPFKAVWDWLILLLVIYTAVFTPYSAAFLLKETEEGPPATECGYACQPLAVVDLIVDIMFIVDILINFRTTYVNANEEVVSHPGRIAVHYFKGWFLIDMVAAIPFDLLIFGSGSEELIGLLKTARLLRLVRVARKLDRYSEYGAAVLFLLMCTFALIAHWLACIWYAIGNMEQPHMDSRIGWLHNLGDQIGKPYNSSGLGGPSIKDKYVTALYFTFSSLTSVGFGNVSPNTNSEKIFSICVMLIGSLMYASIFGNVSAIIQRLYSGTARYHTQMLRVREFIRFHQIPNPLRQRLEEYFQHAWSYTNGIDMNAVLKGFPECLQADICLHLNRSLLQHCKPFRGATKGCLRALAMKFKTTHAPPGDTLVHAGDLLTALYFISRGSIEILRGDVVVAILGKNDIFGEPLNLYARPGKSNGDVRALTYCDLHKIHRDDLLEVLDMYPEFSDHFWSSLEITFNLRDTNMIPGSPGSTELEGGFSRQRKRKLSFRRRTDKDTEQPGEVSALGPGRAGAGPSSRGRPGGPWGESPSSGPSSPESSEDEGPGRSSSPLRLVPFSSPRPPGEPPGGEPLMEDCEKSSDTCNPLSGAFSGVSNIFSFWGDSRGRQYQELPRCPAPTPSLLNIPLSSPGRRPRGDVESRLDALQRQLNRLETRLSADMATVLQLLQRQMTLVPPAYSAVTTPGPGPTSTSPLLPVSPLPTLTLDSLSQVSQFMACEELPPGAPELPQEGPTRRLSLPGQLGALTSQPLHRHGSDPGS

| Compound | hERG current change (%, negative = inhibition) at 10uM [%] |
| --- | --- |
| CSCc1nnc2n1-c1ccc(Cl)cc1C(c1ccccc1)=NC2 | -17 |
| O=S(=O)(c1ccc(F)cc1)N1CCN(CCc2ccccc2)CC1 | -8.48 |
| O=C(COc1ccc(Cl)cc1)N1CCCC1 | -7.47 |
| COc1ccc(CC(=O)Nc2sc3c(c2C#N)CC(C)(C)NC3(C)C)cc1OC | -3.63 |
| O=C(NCCCn1ccnc1)/C(=C/c1cccnc1)NC(=O)c1ccco1 | 4.25 |
| O=C(c1ccco1)N1CCN(c2ccc([N+](=O)[O-])cc2F)CC1 | -64.9 |
| CCN(CC(=O)NCc1ccc(F)cc1)C(=O)COc1ccc(C)c(C)c1 | -53.6 |
| Cc1ccc(S(=O)(=O)N(CC(=O)N2CCC(C)CC2)c2ccccc2)cc1 | -26.4 |
| CCCOc1ccc(C(=O)NNC(=S)NC(=O)c2cccs2)cc1 | 16.7 |
| Cc1ccc(/C=C(\NC(=O)c2ccccc2)C(=O)NCC2CCCO2)o1 (stereo not drawn) | -5.4 |
| COc1ccc(/C=C2\SC(=S)N(Cc3cccnc3)C2=O)cc1C | -3.04 |
| O=NN(CCc1ccncc1)c1ccc(OCc2ccccc2)cc1 | -65.2 |
| O=c1c2ccccc2nc2n1CCN2Cc1ccc(Cl)cc1 | -51.9 |
| O=C(CN1CCOCC1)Nc1ncc(Cc2cccc(Cl)c2Cl)s1 | -51.4 |
| CN1CCN(c2nc(Nc3ccccc3)nc(N)c2[N+](=O)[O-])CC1 | -40.6 |
| Cc1ccc(C(=O)N2CCN(c3ccc([N+](=O)[O-])c(NCc4ccco4)c3)CC2)cc1 | -50.5 |
| Cc1ccc(NC(=O)COC(=O)CCc2ccccc2)c(Cl)c1 | 27.1 |
| C=C(C)Cn1c(N2CC(C)CC(C)C2)nc2c1c(=O)[nH]c(=O)n2C (stereo not drawn) | 2.46 |
| CC1=CN2C(=NC(=O)CC2(C)C(=O)N(CC(=O)NC2CCCC2)Cc2ccccc2)C=C1 (stereo not drawn) | 9.32 |
| CCN(CC)C(=O)C1CCCN(C(=O)CCn2nnnc2CN2CCOCC2)C1 (stereo not drawn) | 17.7 |
| Cc1ccc(S(=O)(=O)NCCCn2ccnc2)cc1C(=O)NC(C)C | -1.56 |
| O=C(CN1CCN(C(=O)c2ccccc2F)CC1)Nc1ccc(Br)cc1 | -64.6 |
| CN1CCN(c2ccc(S(=O)(=O)N3CCCCC3)cc2NC(=O)COc2ccc([N+](=O)[O-])cc2)CC1 | -34.3 |

| Compound | hERG current change (%, negative = inhibition) at 10uM [%] |
| --- | --- |
| O=C(CN1c2cccc3cccc(c23)S1(=O)=O)Nc1ccccc1 | 24.3 |
| CCOc1ccc(S(=O)(=O)N2CCN(Cc3ccc4c(c3)OCO4)CC2)cc1Cl | -8.94 |
| Cn1c(C(=O)NCCN2CCN(c3ccccc3F)CC2)cc2c(=O)n(C)c3ccccc3c21 | -4.62 |
| CCOC(=O)c1ccc(N2C(=O)c3n[nH]c(C)c3C2c2ccco2)cc1 (stereo not drawn) | -5.29 |
| CCOC(=O)c1c(NC(=O)CSc2nnc3c(n2)[nH]c2ccccc23)sc2c1CCN(C)C2 | -6.08 |
| O=C(NC1CCCc2ccccc21)c1cc(S(=O)(=O)N2CCOCC2)ccc1F (stereo not drawn) | 6.48 |
| CCOC(=O)c1cc2occc2n1CCCN1C(=O)c2ccccc2C1=O | -23.5 |
| Cc1cc(CN2CCC(n3nccc3NC(=O)c3ccccc3C)CC2)n[nH]1 | -38 |
| COc1ccc(C2=NS(=O)(=O)N(C)C(C(=O)Nc3ccc(OC)c(OC)c3)=C2)cc1 | -11.9 |
| S=C(NCc1ccccc1)N1CCN(C2CCCCC2)CC1 | -62.6 |
| O=C(c1ccco1)N1CCN(c2cc(N3CCOCC3)c(F)cc2[N+](=O)[O-])CC1 | -49.6 |
| Cc1ccc(C(=O)C(C)OC(=O)CN2C(=O)NC3(CCCC3)C2=O)cc1C (stereo not drawn) | 9.76 |
| C=C(C)CSc1nc2c(c(=O)[nH]c(=O)n2C)n1Cc1ccccc1 | -12.3 |
| O=C(C1CCN(c2nc(-c3ccccc3)nc3c2CCC3)CC1)N1CCC(O)CC1 | -33.4 |
| Cc1nc2ccccc2c(=O)n1CCCn1ccnc1 | -17 |
| CCCC[N+]12CCC(CC1)C(Cc1ccccc1)C2.[Br-] (stereo not drawn) | 21.9 |
| CCn1c(NCc2ccc3c(c2)OCO3)nc2ccccc21 | -38.5 |
| O=[N+]([O-])c1ccc(NC(=S)N2CCN(S(=O)(=O)c3ccccc3)CC2)cc1 | -24.6 |
| CCNC(=O)NC(=O)COC(=O)c1ccccc1SCC(=O)NC(=O)NCC | 3.64 |
| Br.Cc1ccc(N2Cc3ccccc3C2=N)cc1[N+](=O)[O-] | -4.21 |
| O=C(Cc1ccc(NC2=NC3CS(=O)(=O)CC3S2)cc1)NCc1ccccc1Cl (stereo not drawn) | 6.5 |
| COc1ccc(N(CC(=O)NC(C)C)S(=O)(=O)c2ccc(NC(C)=O)cc2)cc1 | 2.29 |

From PMC4336329 (PLoS ONE, 2015)
